Bioassay records from PubChem.
HGIII-sPLA2 inh: human group III sPLA2 inhibitors, primary screen, biochemical, QFRET, BODIPY PC-A2 liposome substrate | Group 3 secretory phospholipase A2 (Homo sapiens), Q9NZ20 | QFRET BODIPY PC-A2 liposome hydrolysis, fluorescence | inhibition, % at 12.2 µM | 0.56% of 370,000 active | AID 743126, 2013;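 active means inhibition above mean plus 3 SD of compounds lying within the high and low control bounds, cut at about 19% in these data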
CR mimetic SO: reduction of superoxide in aged yeast, primary screen, HTS; S. cerevisiae aged cells, superoxide DHE fluorescence; hits give low values; superoxide response (% of plate mean), % at 10 µM; 0.18% of 330,000 active; AID 2690, 2010;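 active means superoxide response under a set limit, about three screen SD below normal, cut at about 65% in these data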;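 further: yeast aged for seven days with compound at 30 °C before DHE staining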
AHR activator: AHR activators, primary screen, cell-based, luminescence, luciferase reporter, human; AID 2796, 2010; Aryl hydrocarbon receptor (Homo sapiens), P35869; AHR-responsive luciferase reporter cells; activation, % at 5 µM; 2.5% of 320,000 active; in the data active means activation above about 47%
Target sequence (P35869 whole entry, looked up): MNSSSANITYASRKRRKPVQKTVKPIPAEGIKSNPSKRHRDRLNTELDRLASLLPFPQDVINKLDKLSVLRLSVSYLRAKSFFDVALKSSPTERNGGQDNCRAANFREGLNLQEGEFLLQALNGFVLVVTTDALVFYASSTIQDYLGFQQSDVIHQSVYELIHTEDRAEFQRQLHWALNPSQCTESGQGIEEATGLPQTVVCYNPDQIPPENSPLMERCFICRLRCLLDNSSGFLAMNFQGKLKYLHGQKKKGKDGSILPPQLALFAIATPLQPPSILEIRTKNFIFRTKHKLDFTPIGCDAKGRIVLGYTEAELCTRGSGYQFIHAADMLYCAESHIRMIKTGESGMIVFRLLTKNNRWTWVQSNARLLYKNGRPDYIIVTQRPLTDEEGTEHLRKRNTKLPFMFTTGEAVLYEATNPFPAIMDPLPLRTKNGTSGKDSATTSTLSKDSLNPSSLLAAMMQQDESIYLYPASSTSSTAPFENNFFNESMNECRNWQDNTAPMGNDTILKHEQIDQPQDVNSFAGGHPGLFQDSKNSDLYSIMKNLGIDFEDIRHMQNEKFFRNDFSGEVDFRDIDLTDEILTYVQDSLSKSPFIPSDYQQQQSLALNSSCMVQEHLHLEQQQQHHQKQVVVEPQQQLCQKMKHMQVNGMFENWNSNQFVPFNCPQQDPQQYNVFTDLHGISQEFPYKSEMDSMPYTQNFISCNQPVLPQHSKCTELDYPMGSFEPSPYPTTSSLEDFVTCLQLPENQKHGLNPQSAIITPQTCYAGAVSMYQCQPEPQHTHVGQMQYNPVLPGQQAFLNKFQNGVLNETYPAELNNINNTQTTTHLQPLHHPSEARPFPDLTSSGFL
HIF activator: HIF pathway transcriptional activators, primary screen, cell-based, U2OS HRE-luciferase, luminescence | 0.32% of 300,000 active | activation, % at 7.5 µM (by protocol) | U2OS HRE-luciferase reporter; normalized: DMSO 0%, desferrioxamine 100%;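 active means mean activation of at least 10% of the iron chelator positive control signal, with at least half of replicates also reaching 10%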
PLCb3 inh: human PLC-beta3 inhibitors, primary screen, biochemical, fluorescence; 1-phosphatidylinositol 4,5-bisphosphate phosphodiesterase beta-3 (Homo sapiens), Q01970; Purified PLC-beta3, fluorogenic substrate; inhibition, % at 12.2 µM; 0.18% of 370,000 active; in the data active means inhibition above about 11%
PLC-gamma1 inh: PLC-gamma1 enzyme inhibitors, primary screen, biochemical, fluorescence, purified enzyme | 1-phosphatidylinositol 4,5-bisphosphate phosphodiesterase gamma-1 (Homo sapiens), P19174 | fluorogenic substrate | inhibition, % at 12.2 µM | 0.84% of 370,000 active; in the data active means inhibition above about 9.5%
Of the large screens only hits and unclear results are named; the others gave an inactive call. In the library only some 3.9% were active in any assay of this set; here they are far more common.

CN(C)CCNS(=O)(=O)c1ccc(N2CCc3ccccc32)c([N+](=O)[O-])c1	none
N#Cc1c(N)nc2c(c1N)CC(=O)N2c1ccc(Cl)cc1	AHR activator 89.4 (no result: HGIII-sPLA2 inh, PLCb3 inh, PLC-gamma1 inh)
Cc1cccc(C)c1OCC(=O)N(Cc1ccc(Cl)cc1)C1CCS(=O)(=O)C1 (stereo not given)	none (no result: HIF activator)
O=C(CSc1nc2ccccc2[nH]1)Nc1nc(-c2cccc(Br)c2)cs1	AHR activator 64.5
COc1ccccc1CN(C)C(=O)CN1CCN(S(=O)(=O)c2ccc3c(c2)OCCCO3)CC1	none (no result: HIF activator)
CN(C)c1ccc(NC(=O)c2ccc(Cn3cc([N+](=O)[O-])cn3)cc2)cc1	AHR activator 70.8
O=C1c2ccccc2C(=O)N1CCCCON1C(=O)c2ccccc2C1=O	none
Cn1cccc1-c1nc2ccc(NC(=O)c3ccccc3)cc2[nH]1	none
CCCC1CCC2(CC1)CCC2OC(=O)Nc1ccc2c(c1)OCO2 (stereo not given)	none (no result: CR mimetic SO, AHR activator, HIF activator)
COc1cc(/C=N/NC(=O)c2cccc(C(=O)N/N=C/c3ccc(O)c(OC)c3)n2)ccc1O	none (no result: AHR activator)
CCOC(=O)c1ccc(NS(=O)(=O)c2ccc3[nH]c(=O)[nH]c3c2)cc1	PLC-gamma1 inh 10.1
O=C(Nc1nccs1)c1ccc2ccccc2n1	AHR activator 50
CCOC(=O)c1cnc2ccc(Br)cc2c1NCCO	none
Cc1ccc(NC(=O)Cn2ccnc2)cc1C	AHR activator 59
Cc1ccccc1-n1c(SCC(=O)NCC2CCCO2)nc2c([nH]c3ccccc32)c1=O (stereo not given)	none
O=C(O)C(=O)/C(=C\c1ccccc1)c1ccc2ccccc2n1	AHR activator 48
Brc1csc(/C=N/Nc2nc3ccccc3s2)c1	AHR activator 100.5
Cn1nnnc1SCC(=O)NC1CCCC1	none
O=C(NOCc1cscn1)Nc1ccccc1	none (no result: CR mimetic SO, AHR activator, HIF activator)
CCCC(=O)OCCNc1cc(Sc2nccn2C)c2nonc2c1[N+](=O)[O-]	HGIII-sPLA2 inh 19.3
Oc1ccc(-c2cn3c(n2)SCC3)cc1	AHR activator 65
COC(=O)c1ccc(/C=N/Nc2nc3ccccc3[nH]2)cc1	AHR activator 48
COc1ccc(C)cc1NC(=O)C(OC(=O)c1cnc(C)cn1)c1ccccc1 (stereo not given)	AHR activator 60
COc1ccc(/C=N/Nc2cc(C)nc(N3CCOCC3)n2)cc1OC	AHR activator 50
c1ccc2c(c1)Nc1cc3ccccc3cc1S2	AHR activator 59.7
Cc1ccc(C(=O)N/N=C\c2ccc3c(c2)OCO3)cn1	none
CCC[C@H]1[C@@H](OC(=O)NCc2ccco2)CC[C@@]23CCCN2C(=O)CCC[C@@H]13	none (no result: CR mimetic SO, AHR activator, HIF activator)
CN(C)c1ccc(CNC(=O)CCS(=O)(=O)c2ccc3c(c2)oc(=O)n3C)cc1	HIF activator 32.8
COc1ccc(C(=O)NC(=S)NCc2cccnc2)cc1Br	AHR activator 51
CC(C)C[C@H](NC1(C(=O)NC2CCCCC2)CCCCC1)C(=O)NCC(c1ccccc1)c1ccccc1	none (no result: CR mimetic SO, AHR activator, HIF activator)
CCOC(=O)C1=C(COC(=O)C2CC(=O)N(c3ccccc3CC)C2)NC(=O)NC1C (stereo not given)	none (no result: CR mimetic SO, AHR activator, HIF activator)
CC(=O)c1sc(N/N=C\c2ccc(N(C)C)cc2)nc1C	AHR activator 57
CCC(=O)NC(=S)Nc1cccc(NC(=O)c2ccccc2)c1	none
COc1ccccc1-c1cc(C(F)(F)F)nc(S(C)(=O)=O)n1	HIF activator 16
O=C(NC1=NCCS1)c1cccc(NC(=O)c2ccco2)c1	HIF activator 12
O=C(NC1CC1)C(=O)c1c[nH]c2ccccc12	AHR activator 62.9
CCNC(=S)N(CCc1c(C)[nH]c2ccc(Cl)cc12)Cc1ccco1	AHR activator 47
O=C(Nc1nccs1)C(=O)c1c[nH]c2ccccc12	AHR activator 59.4
COc1nccc(C(F)(F)F)c1C(=O)NC(=O)Nc1ccccc1	HIF activator 139.6
Nc1nonc1-n1nnc(C(=O)N/N=C/c2cccnc2)c1-c1ccccc1	none
CCN(CC)S(=O)(=O)c1ccc(N2CCOCC2)c(NC(=O)c2ccccc2)c1	none
C/C(=N\NC(=O)OC(C)(C)C)c1ccc(-n2ccnc2)cc1	AHR activator 68.3
COc1ccc(NC(=S)N(CCc2c(C)[nH]c3ccc(C)cc23)Cc2cccnc2)cc1	AHR activator 54
O=C(N/N=C/c1ccc[nH]1)c1cc(-c2ccc(Cl)cc2)nc2ccccc12	AHR activator 48.5
COc1cccc(C(=O)NCC(=O)N/N=C/c2cn[nH]c2-c2ccccc2)c1	none
Cc1cnc(C(=O)OCC(=O)Nc2cc(-c3ccccc3)nn2-c2ccccc2)cn1	none
COc1cc(NC(=O)C2C3C=CC(C3)C2C(=O)O)ccc1NC(=O)c1ccccc1 (stereo not given)	AHR activator 56
FC(F)Oc1ccc(NC(=S)Nc2ccc3cn[nH]c3c2)cc1	HIF activator 9.8
CCC(=O)N1CCN(c2ccccc2NC(=O)COc2ccccc2Cl)CC1	AHR activator 68.2
O=C(CCc1ccccc1)OCCOC(=O)CCc1ccccc1	none
Cc1c(NC(=O)CSc2ccc(Cl)cc2)cccc1-c1nc2cc(Cl)ccc2o1	AHR activator 96.7 (no result: HIF activator)
COc1ccc(OCC(=O)Nc2cc(OC)ccc2N2CCCCC2)cc1	none
C=CCN1[C@@H](CC(C)C)COc2cccc(F)c2S1(=O)=O	none (no result: CR mimetic SO, AHR activator, HIF activator)
COc1ccc(Nc2nc(N3CCCC3)c3ccccc3n2)cc1	AHR activator 49.9
Cc1ccc(C(=O)NC(=S)Nc2cccc3nsnc23)cc1	none
N#Cc1ccccc1S(=O)(=O)N1CCC(C(=O)NCc2ccccc2CN2CCCC2)CC1	none (no result: HIF activator)
Cc1ccc(/C=N/NC(=O)c2c[nH]c3ccccc23)o1	AHR activator 72 (no result: HGIII-sPLA2 inh, PLCb3 inh, PLC-gamma1 inh)
CCCCON1C(=O)c2cccc3cccc(c23)C1=O	AHR activator 55.7
N#CCC[C@@H]1CC[C@]2(CCCN(Cc3ccccc3)C2)O1	none (no result: CR mimetic SO, AHR activator, HIF activator)
COc1ccc(NC(=O)Nc2cc3oc4ccccc4c3cc2OC)cc1	AHR activator 74
O=C(NCCC(c1ccccc1)c1ccccc1)c1ccc(Br)o1	none
O=C1CNc2cc(Cl)ccc2N1	none (no result: CR mimetic SO, AHR activator, HIF activator)
CCN1CCN(c2ccc(S(=O)(=O)N3CCCCC3)cc2NC(=O)Cc2c(F)cccc2Cl)CC1	none
COc1ccc(NS(=O)(=O)c2ccc(C)c(C(=O)NCC(c3ccco3)N(C)C)c2)cc1 (stereo not given)	none
COc1cc(C(=O)NC(C)c2ccc(-n3ccnc3)cc2)cc(OC)c1C (stereo not given)	none
C=CCn1cc(/C=N/Nc2nc3ccccc3[nH]2)c2ccccc21	AHR activator 146
